From PubChem BioAssay
VLA-4 inh = inhibition in a human VLA-4 binding assay | VLA-4 expressing cells, ligand binding flow cytometry | inhibition, % (about 7 µM as worked out from the volumes in the protocol) | 330,000 tested, 0.2% active; in the data active means inhibition above about 50%
Target sequence (P13612 whole entry, looked up): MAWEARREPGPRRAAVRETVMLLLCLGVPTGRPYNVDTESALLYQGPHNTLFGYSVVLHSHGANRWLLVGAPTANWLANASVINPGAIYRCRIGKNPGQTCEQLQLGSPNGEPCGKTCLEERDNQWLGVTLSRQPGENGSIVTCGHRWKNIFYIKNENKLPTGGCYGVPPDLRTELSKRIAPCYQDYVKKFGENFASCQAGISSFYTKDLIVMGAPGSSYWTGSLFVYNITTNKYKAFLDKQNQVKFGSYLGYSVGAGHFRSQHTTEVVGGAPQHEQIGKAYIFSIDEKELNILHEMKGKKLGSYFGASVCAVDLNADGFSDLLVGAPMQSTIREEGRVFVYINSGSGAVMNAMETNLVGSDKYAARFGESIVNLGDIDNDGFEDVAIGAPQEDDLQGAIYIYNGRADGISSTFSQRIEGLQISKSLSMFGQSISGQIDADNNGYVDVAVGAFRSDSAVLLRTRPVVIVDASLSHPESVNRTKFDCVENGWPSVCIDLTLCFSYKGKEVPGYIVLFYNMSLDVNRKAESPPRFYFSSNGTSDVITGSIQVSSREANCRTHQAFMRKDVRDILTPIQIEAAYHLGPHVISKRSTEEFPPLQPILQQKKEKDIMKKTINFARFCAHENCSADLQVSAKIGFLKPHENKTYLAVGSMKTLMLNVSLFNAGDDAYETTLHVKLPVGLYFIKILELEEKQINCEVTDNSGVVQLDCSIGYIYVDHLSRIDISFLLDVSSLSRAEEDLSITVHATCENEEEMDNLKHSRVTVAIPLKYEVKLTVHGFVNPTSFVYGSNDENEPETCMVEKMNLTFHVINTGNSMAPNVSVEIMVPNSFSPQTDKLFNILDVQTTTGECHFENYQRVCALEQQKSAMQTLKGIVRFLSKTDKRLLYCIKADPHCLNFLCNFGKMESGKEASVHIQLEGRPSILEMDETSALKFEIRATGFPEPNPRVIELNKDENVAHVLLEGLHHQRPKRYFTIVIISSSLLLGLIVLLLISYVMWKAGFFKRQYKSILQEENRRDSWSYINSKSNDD
Efflux pump inh = inhibitors of Candida antifungal efflux pumps expressed in yeast. 330,000 tested, 0.44% active. inhibition, % at 10 µM. S. cerevisiae Candida pump triplex, Nile Red efflux;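 active means plate passing quality check with inhibition over a set limit, or well fluorescence over plate mean plus 4 SD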;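 further: Nile Red retained in pooled yeast measured as flow cytometry median fluorescence; 0% = buffer negative control and 100% = Enniatin B positive control; higher means more Nile Red kept so more efflux inhibition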
Bfl-1 A1 inh = inhibitors of the anti-apoptotic protein A1, read as caspase activation; MEF A1-2A-BIM cells, Caspase-Glo 3/7 luminescence, 3 h; percent of clofoctol response, vehicle zero; caspase activation, % (no concentration beside the values); 330,000 tested, 0.066% active;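 active means over half of replicate activation scores above 10%, or exactly half above 10 with the replicate mean above 10; inconclusive means replicate mean below 10 yet half the replicates above 10; inactive means over half of replicates below 10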
AHR activator = activators of human aryl hydrocarbon receptor; 320,000 tested, 2.5% active; AID 2796; activation, % at 5 µM; AHR-responsive luciferase reporter cells, luminescence; in the data active means activation above about 47%;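 further: 0% = vehicle wells and 100% = reference agonist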
ALR inh = blocks human ALR sulfhydryl oxidase activity; 290,000 tested, 3.8% active; P55789; purified ALR, DTT oxidation, H2O2 HRP-luminol luminescence; inhibition, % (test concentration not listed);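 active means mean replicate inhibition above about 79%, with every replicate also reaching it, limit read from the data; inconclusive means only one of the two criteria met; inactive means mean below limit and not every replicate reaching it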
Mot1-301 SUMO = SUMOylation pathway inhibition by Mot1-301 growth rescue. growth rescue, % at 18.8 µM. AID 2716. S. cerevisiae Mot1-301 growth rescue, ATP luminescence, 38.5C; percent above DMSO median, 100 means doubled. 320,000 tested, 1% active;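 active means every valid replicate shows activation above 250% relative to neutral control wells; inactive means the rest, any valid replicate at or below 250%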;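 further: OY570 slx delta 5 strain wells were the positive control but not used for scaling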
An asterisk follows results filed as active. Most compounds without a hit are left out; they make up all but 7.2% or so of the library.

What do the screens show for `O=CN1Cc2ccccc2-c2ccccc2C1`?
VLA-4 inh: -1; Efflux pump inh: 0; Bfl-1 A1 inh: 0; ALR inh: -5; Mot1-301 SUMO: -5

What do the screens show for `O=c1oc2cc(O)ccc2c2ccccc12`?
VLA-4 inh: 0; Efflux pump inh: 0; Bfl-1 A1 inh: 0; AHR activator: -6; ALR inh: 88*; Mot1-301 SUMO: 254

Results for CCc1cccc(NC(=O)CCC(=O)N2CCSc3ccccc32)c1 ?
VLA-4 inh: 13; Efflux pump inh: 0; Bfl-1 A1 inh: 0; AHR activator: 2; ALR inh: 0; Mot1-301 SUMO: -4

How did CC(C)N(CCn1c(=S)[nH]c2ccccc2c1=O)C(C)C do in these assays?
VLA-4 inh: -3; Efflux pump inh: 0; Bfl-1 A1 inh: -1; AHR activator: 3; ALR inh: 3; Mot1-301 SUMO: 308*

What do the screens show for `CC(C)N(CCC(=O)c1ccc2ccccc2c1)Cc1ccccc1`?
VLA-4 inh: -2; Efflux pump inh: 0; Bfl-1 A1 inh: 1; AHR activator: -2; ALR inh: 97*; Mot1-301 SUMO: 2

What do the screens show for `Cc1nn(CC(=O)N2CCN(c3ccccc3)CC2)c(=O)c2cccn12`?
VLA-4 inh: -3; Efflux pump inh: 0; Bfl-1 A1 inh: 0; AHR activator: -2; ALR inh: -16; Mot1-301 SUMO: 2

How did NS(=O)(=O)c1ccc(CNC(=O)Cc2ccccc2[N+](=O)[O-])cc1 do in these assays?
VLA-4 inh: 1; Efflux pump inh: 0; Bfl-1 A1 inh: 1; AHR activator: 24; ALR inh: 1; Mot1-301 SUMO: 0

What do the screens show for `O=C(COC(=O)c1ccc(O)cc1)Nc1cccc(S(=O)(=O)NC2=NCCCCC2)c1`?
VLA-4 inh: 24; Efflux pump inh: 0; Bfl-1 A1 inh: 2; AHR activator: 1; ALR inh: -6; Mot1-301 SUMO: -10

How did Cc1ccc(C)c(N=Nc2ccc(O)c3ncccc23)c1 do in these assays?
VLA-4 inh: 15; Efflux pump inh: 0; Bfl-1 A1 inh: 0; AHR activator: 18; ALR inh: -18; Mot1-301 SUMO: -6

What do the screens show for `COc1ccc(S(=O)(=O)N2CCOCC2)cc1NC(=O)Cn1nnc2ccccc2c1=O`?
VLA-4 inh: 15; Efflux pump inh: 0; Bfl-1 A1 inh: 1; AHR activator: -1; ALR inh: -26; Mot1-301 SUMO: 259

Results for CCCn1nc(C(=O)NNC(=O)c2cccc(S(=O)(=O)NC(C)C)c2)c2ccccc2c1=O ?
VLA-4 inh: 2; Efflux pump inh: -4; Bfl-1 A1 inh: -1; AHR activator: -1; ALR inh: 2; Mot1-301 SUMO: 2

How did COc1cc2c(C(=O)NCc3ccc4c(c3)OCO4)cn(CC(C)C)c(=O)c2cc1OC do in these assays?
VLA-4 inh: -10; Efflux pump inh: 0; Bfl-1 A1 inh: 1; AHR activator: 2; ALR inh: -1; Mot1-301 SUMO: 11

How did CCCc1ccc(OCc2ccccc2)c2c(=O)cc(C(=O)OCC)oc12 do in these assays?
VLA-4 inh: -3; Efflux pump inh: 0; Bfl-1 A1 inh: -1; AHR activator: 5; ALR inh: 20; Mot1-301 SUMO: 5

Results for COc1ccc(S(=O)(=O)Nc2ccc(S(=O)(=O)N3CCCCC3)cc2)cc1 ?
VLA-4 inh: -7; Efflux pump inh: 0; Bfl-1 A1 inh: 0; AHR activator: -1; ALR inh: 97*; Mot1-301 SUMO: 5

How did CCc1cccc(NC(=O)CC2Oc3ccccc3NC2=O)c1 (stereo not drawn) do in these assays?
VLA-4 inh: 12; Efflux pump inh: 0; Bfl-1 A1 inh: 1; AHR activator: 4; ALR inh: 1; Mot1-301 SUMO: -7

Results for CC(C)(C)c1cc[n+](CC(=O)Nc2cc(C(F)(F)F)ccc2N2CCOCC2)cc1 ?
VLA-4 inh: 4; Efflux pump inh: 0; Bfl-1 A1 inh: 0; AHR activator: 1; ALR inh: -7; Mot1-301 SUMO: -4

What do the screens show for `CCOC(=O)N1CCN(S(=O)(=O)c2ccc(C(=O)NNc3nc4cc(C)cc(C)c4s3)cc2)CC1`?
VLA-4 inh: 6; Efflux pump inh: 0; Bfl-1 A1 inh: 0; AHR activator: 10; ALR inh: 2; Mot1-301 SUMO: -2

Results for Cc1c(C(=O)NNC(=O)c2ccccc2O)oc2ccc(Br)cc12 ?
VLA-4 inh: 0; Efflux pump inh: 0; Bfl-1 A1 inh: -1; AHR activator: 51*; ALR inh: 4; Mot1-301 SUMO: -14

How did COCCNc1c2c(nc3c(-c4ccccc4)c(C)nn13)CCCC2 do in these assays?
VLA-4 inh: -9; Efflux pump inh: 0; Bfl-1 A1 inh: 0; AHR activator: 11; ALR inh: 42; Mot1-301 SUMO: -2

What do the screens show for `COC(C)(C)[C@H](O)COc1c2ccoc2cc2oc(=O)ccc12`?
VLA-4 inh: 6; Efflux pump inh: 0; Bfl-1 A1 inh: 1; AHR activator: 57*; ALR inh: 5; Mot1-301 SUMO: 80

What do the screens show for `CN(CCO)CC(O)CN(c1ccccc1)c1ccccc1` (stereo not drawn)?
VLA-4 inh: -16; Efflux pump inh: 0; Bfl-1 A1 inh: 0; AHR activator: 0; ALR inh: 99*; Mot1-301 SUMO: -12

What do the screens show for `COc1cccc(-c2nc(SCC(=O)Nc3nc(-c4ccccc4)c(C)s3)[nH]c(=O)c2C#N)c1`?
VLA-4 inh: 3; Efflux pump inh: 0; Bfl-1 A1 inh: 0; AHR activator: 11; ALR inh: 99*; Mot1-301 SUMO: 14

What do the screens show for `COCC(=O)NCCSc1c(C)[nH]c2ccccc12`?
VLA-4 inh: 8; Efflux pump inh: 0; Bfl-1 A1 inh: 0; AHR activator: 1; ALR inh: 86*; Mot1-301 SUMO: -13

How did CCOC(=O)c1c(CNc2ccncc2)n(C)c2cc(Br)c(O)cc12 do in these assays?
VLA-4 inh: -18; Efflux pump inh: 0; Bfl-1 A1 inh: 0; AHR activator: 0; ALR inh: 26; Mot1-301 SUMO: -17

Results for COc1cccc2sc(NC(=O)c3ccc(Br)s3)nc12 ?
VLA-4 inh: 18; Efflux pump inh: 0; Bfl-1 A1 inh: -2; AHR activator: 71*; Mot1-301 SUMO: 1

What do the screens show for `N#CCC(=O)Nc1ccc(C(=O)Nc2cccnc2)cc1`?
VLA-4 inh: 2; Efflux pump inh: 0; Bfl-1 A1 inh: 0; AHR activator: 6; ALR inh: 100*; Mot1-301 SUMO: -29

Results for CN1C(=O)/C(=C/c2cccc([N+](=O)[O-])c2)C(=O)N1c1ccccc1 ?
VLA-4 inh: 5; Efflux pump inh: 0; Bfl-1 A1 inh: 1; AHR activator: 1; ALR inh: 98*; Mot1-301 SUMO: 17

What do the screens show for `CCNC(=S)Nc1ccc(NC(=O)c2ccccc2O)cc1`?
VLA-4 inh: 8; Efflux pump inh: 0; Bfl-1 A1 inh: 3; AHR activator: 0; ALR inh: 2; Mot1-301 SUMO: -7

What do the screens show for `N#Cc1c(N)n[nH]c1-c1cc2c([nH]1)CCCC2`?
VLA-4 inh: 6; Efflux pump inh: 0; Bfl-1 A1 inh: 1; AHR activator: 0; ALR inh: 98*; Mot1-301 SUMO: 1
